Reference: the supplement of paper PMC13380429

What was measured:
[1] = system: Vero E6 infected with SARS-CoV-2; experiment: morphology score (similarity to uninfected cells); higher = more like uninfected cells; conditions: 24 h
[2] = system: Vero E6 infected with SARS-CoV-2; experiment: SARS-CoV-2 infection rate relative to infected DMSO; higher = more infection, active = 60 or less; conditions: 24 h

| SMILES | morphology score [1] | SARS-CoV-2 infection rate [2] |
| --- | --- | --- |
| O=c1cc(N2CCOCC2)oc2c(-c3ccccc3)cccc12 (0.833333 µM) | 0.266 | 98.5% (inactive) |
| C[C@H](c1ccc2ccc(OC3CCC(C(F)(F)F)CC3)c(C(F)(F)F)c2c1)N1C2CCC1CC(C(=O)O)C2 (stereo partly specified) [autotaxin-modulator-1] (10 µM) | 0.317 | 91% (inactive) |
| NC(=O)c1noc([C@H](CCCC2CCCCC2)CC(=O)NO)n1 (10 µM) | 0.51 | 85% (inactive) |
| COc1ccc2cc1Oc1ccc(cc1)C[C@H]1c3cc(c(OC)cc3CCN1C)Oc1c(OC)c(OC)cc3c1[C@H](C2)N(C)CC3 [tetrandrine] (10 µM) | 0.509 | 12% (active) |
| CCC(CC)Nc1cc(C)nc(Oc2c(C)cc(C)cc2C)c1C (10 µM) | 0.248 | 100% (inactive) |
| CO[C@H]1/C=C/O[C@@]2(C)Oc3c(C)c(O)c4c(O)c(cc(O)c4c3C2=O)NC(=O)/C(C)=C\C=C\[C@H](C)[C@H](O)[C@@H](C)[C@@H](O)[C@@H](C)[C@H](OC(C)=O)[C@@H]1C [rifamycin-sv] (10 µM) | 0.117 | 94.2% (inactive) |
| CN(C)CCCN1c2ccccc2Sc2ccccc21 [promazine] (10 µM) | 0.41 | 91.5% (inactive) |
| CC(=O)Nc1cccc(-n2c(=O)n(C3CC3)c(=O)c3c(Nc4ccc(I)cc4F)n(C)c(=O)c(C)c32)c1 [trametinib] (0.833333 µM) | 0.263 | 89% (inactive) |
| O=Nc1c(-c2c(O)[nH]c3ccccc23)[nH]c2ccccc12 [indirubin-3-monoxime] (0.833333 µM) | 0.00718 | 106% (inactive) |
| CN(C)CCCC(=O)Nc1ccc(C(=O)Nc2cccc(Nc3ncc(Cl)c(-c4c[nH]c5ccccc45)n3)c2)cc1 (10 µM) | 0.132 | 101% (inactive) |
| C#C[C@]1(OC(C)=O)CC[C@H]2[C@@H]3CCC4=CC(=O)CC[C@@H]4[C@H]3CC[C@@]21C [norethindrone-acetate] (10 µM) | -0.146 | 106% (inactive) |
| Cc1c(C(=O)NCCCO)cnn1-c1nc(-c2cccc(C(F)(F)F)c2)cs1 (10 µM) | 0.107 | 97.5% (inactive) |
| C[C@H](NC[C@H](O)CP(=O)(O)Cc1ccccc1)c1ccc(Cl)c(Cl)c1 (10 µM) | 0.127 | 106% (inactive) |
| Nc1nonc1/C(=N/O)Nc1ccc(F)c(Cl)c1 (10 µM) | 0.043 | 112% (inactive) |
| Oc1ccc(CC2NCCc3cc(O)c(O)cc32)cc1 (stereo unspecified) [higenamine] (0.833333 µM) | 0.0764 | 103% (inactive) |
| Cc1cc(C(C)(C)C)c(O)c(C)c1CC1=NCCN1 [oxymetazoline] (10 µM) | 0.233 | 100% (inactive) |
| CN(C)CCN(Cc1cccs1)c1ccccn1 [methapyrilene] (10 µM) | -0.165 | 113% (inactive) |
| CCCCCCCCCCCCCCCCOc1nc2ccc(C)cc2c(=O)o1 [cetilistat] (10 µM) | -0.00505 | 104% (inactive) |
| Cc1ccc(NC(=O)c2cccc(N(C)C)c2)cc1NC(=O)c1ccc(O)cc1 (10 µM) | -0.0598 | 97.5% (inactive) |
| NS(=O)(=O)c1cc(C(=O)O)cc(N2CCCC2)c1Oc1ccccc1 [piretanide] (10 µM) | 0.0293 | 110% (inactive) |
| CN1C(=O)CCS(=O)(=O)C1c1ccc(Cl)cc1 (stereo unspecified) [chlormezanone] (10 µM) | -0.0968 | 117% (inactive) |
| COc1c(N2C[C@@H]3CCCN[C@@H]3C2)c(F)cc2c(=O)c(C(=O)O)cn(C3CC3)c12 [moxifloxacin] (10 µM) | 0.0295 | 106% (inactive) |
| O=C(/C=C/c1ccccc1)NCCO [brolitene] (10 µM) | 0.199 | 93.5% (inactive) |
| NS(=O)(=O)c1cc2c(cc1Cl)N=C(CSCc1ccccc1)NS2(=O)=O [benzthiazide] (10 µM) | -0.187 | 116% (inactive) |
| O=c1[nH]c(=O)n([C@H]2C[C@H](O)[C@@H](CO)O2)cc1F [floxuridine] (0.833333 µM) | -0.065 | 99% (inactive) |
| CCCCCCOC(=O)CCC(=O)CN [hexaminolevulinate] (10 µM) | 0.0924 | 102% (inactive) |
| CC(=O)c1ccc(S(=O)(=O)NC(=O)NC2CCCCC2)cc1 [acetohexamide] (10 µM) | 0.11 | 100% (inactive) |
| O=C(O)Cn1c2c(c3cc(F)ccc31)CN(C(=O)c1cccc3ccccc13)CC2 [setipiprant] (10 µM) | -0.161 | 108% (inactive) |
